The full ranking holds about 33,000 sequences; the median of “E-score (-0.5 to 0.5)” is about -0.054, and the highest 2% start at about 0.39. This is one part of a sample in which the highest values are shown more often than they occur.
Target: Ylr278c (UniProt Q05854)
Experiment: PBM E-score (8-mer binding enrichment) (E-score (-0.5 to 0.5)); higher = stronger / more preferred TF binding
Conditions: protein concentration: 200 nM; construct: GST-DNA-binding domain
Method in brief: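 Using PURExpress in vitro transcription/translation, GST-tagged yeast transcription factors were made in full-length or DNA-binding-domain form. These were applied at about 100-200 nM to double-stranded universal all-10-mer Agilent arrays, and bound protein was detected with fluorescent anti-GST. Scans were normalised with masliner before the Universal PBM Analysis Suite assigned E-scores to ungapped eight-base words pooled with their reverse complements.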

UniProt Q05854, sequence (Q05854 whole entry): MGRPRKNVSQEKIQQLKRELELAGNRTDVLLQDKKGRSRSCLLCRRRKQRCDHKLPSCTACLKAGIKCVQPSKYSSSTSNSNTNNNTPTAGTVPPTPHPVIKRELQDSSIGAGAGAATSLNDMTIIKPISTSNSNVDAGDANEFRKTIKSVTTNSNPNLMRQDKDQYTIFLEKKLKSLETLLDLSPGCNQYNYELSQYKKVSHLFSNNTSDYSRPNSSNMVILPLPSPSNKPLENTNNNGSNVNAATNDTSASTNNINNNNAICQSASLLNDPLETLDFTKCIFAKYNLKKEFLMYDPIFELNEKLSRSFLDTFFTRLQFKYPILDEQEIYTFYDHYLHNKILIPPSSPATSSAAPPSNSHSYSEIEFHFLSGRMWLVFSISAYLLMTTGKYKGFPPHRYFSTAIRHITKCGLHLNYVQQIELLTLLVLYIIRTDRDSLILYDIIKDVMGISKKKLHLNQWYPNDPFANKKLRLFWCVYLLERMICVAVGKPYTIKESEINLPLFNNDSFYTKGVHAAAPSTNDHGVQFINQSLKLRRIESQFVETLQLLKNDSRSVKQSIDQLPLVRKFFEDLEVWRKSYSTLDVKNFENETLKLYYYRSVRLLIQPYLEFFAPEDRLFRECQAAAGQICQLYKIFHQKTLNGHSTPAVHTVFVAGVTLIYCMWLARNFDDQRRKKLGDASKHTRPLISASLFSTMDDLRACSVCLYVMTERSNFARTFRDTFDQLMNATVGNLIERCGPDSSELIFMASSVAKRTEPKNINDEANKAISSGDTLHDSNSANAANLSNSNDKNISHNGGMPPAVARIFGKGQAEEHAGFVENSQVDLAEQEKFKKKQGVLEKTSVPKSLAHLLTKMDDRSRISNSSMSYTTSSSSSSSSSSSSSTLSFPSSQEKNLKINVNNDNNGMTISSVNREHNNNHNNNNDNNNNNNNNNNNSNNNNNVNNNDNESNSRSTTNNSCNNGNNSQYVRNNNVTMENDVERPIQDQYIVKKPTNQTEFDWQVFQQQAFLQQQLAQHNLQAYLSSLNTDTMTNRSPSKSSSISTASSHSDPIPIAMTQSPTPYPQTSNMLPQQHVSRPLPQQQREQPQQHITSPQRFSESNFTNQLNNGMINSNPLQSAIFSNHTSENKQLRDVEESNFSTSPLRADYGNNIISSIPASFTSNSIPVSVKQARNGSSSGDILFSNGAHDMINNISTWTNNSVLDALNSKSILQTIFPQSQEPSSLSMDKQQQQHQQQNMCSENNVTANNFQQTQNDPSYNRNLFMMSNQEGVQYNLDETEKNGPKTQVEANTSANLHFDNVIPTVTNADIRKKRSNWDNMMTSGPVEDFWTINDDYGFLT

Q: How did the “PBM E-score” value turn out when GTAGGAGA was run?
A: -0.0599

Q: How did the “PBM E-score” value turn out when AACTTCTG was run?
A: -0.197

Q: For CCATAAGC, which “PBM E-score” value is on record?
A: -0.105

Q: For TAGTCCGA, which “PBM E-score” value is on record?
A: 0.415

Q: Which “PBM E-score” value does the source give for GCTCTGGA here?
A: -0.1

Q: Which “PBM E-score” value does the source give for AGCCAGCC here?
A: -0.18

Q: CCAGTCCA was tested. Which “PBM E-score” value did it give?
A: -0.17

Q: How did the “PBM E-score” value turn out when GCGTCCGA was run?
A: 0.292

Q: For AGAGGCTA, which “PBM E-score” value is on record?
A: -0.164

Q: How did the “PBM E-score” value turn out when AAACCCAA was run?
A: 0.0205

Q: For ATCTTCGG, which “PBM E-score” value is on record?
A: 0.303

Q: Which “PBM E-score” value does the source give for CGTGAACG here?
A: -0.0842

Q: CTGCGGGC was tested. Which “PBM E-score” value did it give?
A: 0.276

Q: How did the “PBM E-score” value turn out when ACCGCGGT was run?
A: 0.178

Q: With ACTGATGC as the sequence, how does the “PBM E-score” value read?
A: -0.0244

Q: CGAATGGA was tested. Which “PBM E-score” value did it give?
A: -0.121

Q: For GTCCCAGA, which “PBM E-score” value is on record?
A: -0.235

Q: For GGGCGAAC, which “PBM E-score” value is on record?
A: 0.0496

Q: ACCGGCCG was tested. Which “PBM E-score” value did it give?
A: 0.392

Q: CGCCGGTA was tested. Which “PBM E-score” value did it give?
A: 0.352

Q: With AGTTCCGG as the sequence, how does the “PBM E-score” value read?
A: 0.433

Q: How did the “PBM E-score” value turn out when ACCGGACA was run?
A: 0.401

Q: AGATCGGG was tested. Which “PBM E-score” value did it give?
A: 0.222

Q: With ACCGGCCT as the sequence, how does the “PBM E-score” value read?
A: 0.179

Q: GGTGTGAC was tested. Which “PBM E-score” value did it give?
A: -0.172

Q: For CCATAGGG, which “PBM E-score” value is on record?
A: -0.154

Q: Which “PBM E-score” value does the source give for ACACACTA here?
A: -0.13

Q: GCGGAGGA was tested. Which “PBM E-score” value did it give?
A: 0.406

Q: How did the “PBM E-score” value turn out when TCCGATAA was run?
A: 0.428

Q: ACAGTGAG was tested. Which “PBM E-score” value did it give?
A: -0.301

Q: With AGGAGGTC as the sequence, how does the “PBM E-score” value read?
A: -0.0814

Q: For TCACCGGA, which “PBM E-score” value is on record?
A: 0.394

Q: Which “PBM E-score” value does the source give for ATCTCCAG here?
A: -0.0917

Q: AAACACCG was tested. Which “PBM E-score” value did it give?
A: 0.39

Q: How did the “PBM E-score” value turn out when ACTAGTGG was run?
A: -0.0388

Q: Which “PBM E-score” value does the source give for CGCGGAAC here?
A: 0.368

Q: For CCGGGACC, which “PBM E-score” value is on record?
A: 0.408

Q: With ATTATAGC as the sequence, how does the “PBM E-score” value read?
A: -0.086

Q: With ATTTGAGC as the sequence, how does the “PBM E-score” value read?
A: -0.102

Q: For CACGGAAG, which “PBM E-score” value is on record?
A: 0.228

Q: Which “PBM E-score” value does the source give for ACCGGACG here?
A: 0.369

Q: How did the “PBM E-score” value turn out when AGACACCT was run?
A: -0.185

Q: GAAATGAC was tested. Which “PBM E-score” value did it give?
A: -0.0184

Q: Which “PBM E-score” value does the source give for CGACGGAG here?
A: 0.421

Q: How did the “PBM E-score” value turn out when CAGGGCGC was run?
A: 0.0102

Q: For CGCCGGTC, which “PBM E-score” value is on record?
A: 0.388

Q: With AACCCGAT as the sequence, how does the “PBM E-score” value read?
A: 0.29

Q: Which “PBM E-score” value does the source give for ATCTCAGG here?
A: -0.0988

Q: Which “PBM E-score” value does the source give for AGGAACTC here?
A: 0.0174

Q: For CGGAATTA, which “PBM E-score” value is on record?
A: 0.466

Q: For GACTCGGC, which “PBM E-score” value is on record?
A: 0.134

Q: Which “PBM E-score” value does the source give for CGTCCGCC here?
A: 0.319

Q: With CGTGAGTC as the sequence, how does the “PBM E-score” value read?
A: -0.141

Q: For CACCCCAA, which “PBM E-score” value is on record?
A: -0.0388

Q: How did the “PBM E-score” value turn out when CGGAACAC was run?
A: 0.353

Q: Which “PBM E-score” value does the source give for ATAGTCCC here?
A: -0.153

Q: Which “PBM E-score” value does the source give for AACTGGCC here?
A: 0.0711

Q: How did the “PBM E-score” value turn out when ATGGCCAT was run?
A: 0.0373

Q: How did the “PBM E-score” value turn out when TATCGGCA was run?
A: 0.264

Q: Which “PBM E-score” value does the source give for CCCTCCTA here?
A: -0.107

Q: With ACCTCTTA as the sequence, how does the “PBM E-score” value read?
A: 0.176

Q: With ATCCGGCC as the sequence, how does the “PBM E-score” value read?
A: 0.399

Q: GGGCGGAC was tested. Which “PBM E-score” value did it give?
A: 0.399

Q: Which “PBM E-score” value does the source give for ACTCCCGA here?
A: 0.217

Q: How did the “PBM E-score” value turn out when ACCGCGGA was run?
A: 0.407

Q: AAGCCCGA was tested. Which “PBM E-score” value did it give?
A: 0.27

Q: TCTCGGCA was tested. Which “PBM E-score” value did it give?
A: 0.266

Q: Which “PBM E-score” value does the source give for AGTCCGCG here?
A: 0.369

Q: With CATTTCCC as the sequence, how does the “PBM E-score” value read?
A: 0.161

Q: How did the “PBM E-score” value turn out when TACGGCAA was run?
A: 0.129

Q: For ACCAGTAA, which “PBM E-score” value is on record?
A: 0.00819

Q: With ACACCGGC as the sequence, how does the “PBM E-score” value read?
A: 0.355

Q: With GCCCGATA as the sequence, how does the “PBM E-score” value read?
A: 0.0679

Q: With ACCCCCGG as the sequence, how does the “PBM E-score” value read?
A: 0.334

Q: AACCCGGA was tested. Which “PBM E-score” value did it give?
A: 0.435

Q: For ATTCCGGG, which “PBM E-score” value is on record?
A: 0.443

Q: Which “PBM E-score” value does the source give for AGGAGGAC here?
A: -0.294

Q: For TCCGAGGA, which “PBM E-score” value is on record?
A: 0.401

Q: GACGGCAC was tested. Which “PBM E-score” value did it give?
A: 0.0236

Q: Which “PBM E-score” value does the source give for TAAGAAAA here?
A: -0.0396

Q: ATCCGCGC was tested. Which “PBM E-score” value did it give?
A: 0.251

Q: AATTCCCA was tested. Which “PBM E-score” value did it give?
A: -0.035

Q: Which “PBM E-score” value does the source give for ACGCTCTA here?
A: -0.183

Q: Which “PBM E-score” value does the source give for CGACTCCG here?
A: 0.406

Q: For CCAGCCTC, which “PBM E-score” value is on record?
A: -0.302

Q: ATCCGGCA was tested. Which “PBM E-score” value did it give?
A: 0.369

Q: Which “PBM E-score” value does the source give for CCGGTAAG here?
A: 0.337

Q: How did the “PBM E-score” value turn out when CAGGATCG was run?
A: 0.00336

Q: AAGGGAAT was tested. Which “PBM E-score” value did it give?
A: -0.149

Q: With ACGTACTG as the sequence, how does the “PBM E-score” value read?
A: -0.138

Q: GCGCGGGA was tested. Which “PBM E-score” value did it give?
A: 0.248

Q: How did the “PBM E-score” value turn out when CGTCGGAA was run?
A: 0.43

Q: ATTGGAAG was tested. Which “PBM E-score” value did it give?
A: -0.0562

Q: With ATCCGATG as the sequence, how does the “PBM E-score” value read?
A: 0.323

Q: How did the “PBM E-score” value turn out when CAACTAAA was run?
A: -0.0258

Q: ACACCGTA was tested. Which “PBM E-score” value did it give?
A: 0.102

Q: How did the “PBM E-score” value turn out when CAGTCCGG was run?
A: 0.367

Q: ATCCGACA was tested. Which “PBM E-score” value did it give?
A: 0.382

Q: How did the “PBM E-score” value turn out when ACGATGAG was run?
A: -0.0386

Q: For CAAGTCCG, which “PBM E-score” value is on record?
A: 0.455

Q: With ACCCCCGA as the sequence, how does the “PBM E-score” value read?
A: 0.261

Q: For TAATCCGA, which “PBM E-score” value is on record?
A: 0.359

Q: With CGCCCGGA as the sequence, how does the “PBM E-score” value read?
A: 0.435

Q: GCGGACTA was tested. Which “PBM E-score” value did it give?
A: 0.384

Q: GAGGAGGA was tested. Which “PBM E-score” value did it give?
A: -0.246

Q: GAGTGACA was tested. Which “PBM E-score” value did it give?
A: -0.00079

Q: For GGGCGGAA, which “PBM E-score” value is on record?
A: 0.364

Q: How did the “PBM E-score” value turn out when CCCTCCAG was run?
A: -0.0892

Q: Which “PBM E-score” value does the source give for CTCCGAGC here?
A: 0.439

Q: GCGGCCGA was tested. Which “PBM E-score” value did it give?
A: 0.188
